# CHO-K1 Ca antag = M1 antagonist counterscreen hit in parental CHO-K1 cells | ATP-induced calcium, Fluo-8 fluorescence | inhibition, % at 3 µM | 0.6% of 360,000 active;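 active means inhibition above a per-plate cutoff, the plate's mean sample inhibition plus 3 SD, cut at about 24% in these data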
# M1 ag parental = M1 agonist counterscreen hit in parental CHO-K1 cells | Fluo-8 calcium fluorescence; scaled to maximal ATP response, vehicle zero | activation, % at 3 µM | 0.48% of 360,000 active; in the data active means activation above about 15%;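 further: untransfected CHO-K1 host cells lacking M1 receptor as counterscreen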
# CHRM1 antagonist = blocks human M1 muscarinic receptor; inhibition, % at 3 µM; P11229; CHO-K1 hM1, Fluo-8 calcium fluorescence, ACh EC80 antagonist; 1.3% of 360,000 active;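 active means percent inhibition above its own plate's cutoff, namely the mean of that plate's compound wells plus 3 SD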;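 further: peak over basal fluorescence ratio during 140 s after agonist addition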
# Target sequence (P11229 whole entry, looked up): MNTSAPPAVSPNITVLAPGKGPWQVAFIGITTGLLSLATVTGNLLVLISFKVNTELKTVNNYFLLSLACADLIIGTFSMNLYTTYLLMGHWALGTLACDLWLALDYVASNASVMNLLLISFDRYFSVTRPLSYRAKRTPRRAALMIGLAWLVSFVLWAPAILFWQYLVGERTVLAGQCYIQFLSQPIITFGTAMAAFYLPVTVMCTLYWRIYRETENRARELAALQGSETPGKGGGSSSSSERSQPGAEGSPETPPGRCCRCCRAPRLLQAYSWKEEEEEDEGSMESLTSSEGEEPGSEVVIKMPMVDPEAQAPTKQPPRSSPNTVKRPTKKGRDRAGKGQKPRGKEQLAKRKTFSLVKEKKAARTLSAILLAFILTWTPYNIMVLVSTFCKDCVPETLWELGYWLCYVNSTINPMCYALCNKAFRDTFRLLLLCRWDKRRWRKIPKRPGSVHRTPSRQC
# M1 ag = activates human CHRM1 receptor. P11229. CHO-K1 hM1, Fluo-8 calcium fluorescence, agonist mode; 0% DMSO, 100% acetylcholine EC100. activation, % at 3 µM. 0.33% of 360,000 active;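 active means activation above the run's mean compound activation plus 3 SD, cut at about 16% in these data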;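 further: peak over basal fluorescence ratio within a 140 s kinetic read after compound addition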
# M1 PAM parental = counter-screen for M1 PAMs: effect in parental CHO-K1 cells; 0.02% of 360,000 active; ATP EC20, Fluo-8 calcium fluorescence; 0% at ATP EC20, 100% at ATP max; activation, % at 3 µM; AID 602247;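 active means activation above the run cutoff, the mean activation of all test compounds plus 3 SD, cut at about 40% in these data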;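 further: peak over basal fluorescence ratio in a 140 s read after ATP addition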
# M1 PAM = positive allosteric modulators of human M1 muscarinic receptor; P11229; CHO-K1 hM1, Fluo-8 calcium fluorescence, ACh EC20; 0% = ACh EC20, 100% = maximal ACh; activation, % at 3 µM; 0.088% of 360,000 active; AID 588819; in the data active means activation above about 19%, passing the limit was not always enough
# Numbers stand for hits; i = inactive; ! = not confirmed by another sample. Shown are actives, neighbours in structure and some others; about 2.3% of the full set was active somewhere.
SMILES,CHO-K1 Ca antag,M1 ag parental,CHRM1 antagonist,M1 ag,M1 PAM parental,M1 PAM
CCc1ccccc1NC(=O)COC(=O)C1CC(=O)N(c2ccc(F)cc2)C1 (configuration not stated),29,i,i,i,i,i
CC(C)CCNC(=O)[C@@H](Cc1ccccc1)NC(=O)CC[C@H]1O[C@@H](n2ccc(=O)[nH]c2=O)[C@H](O)[C@@H]1O,i,i,i,i,i,i
COc1ccc(C(=O)NC(C)CCc2ccccc2)cc1[N+](=O)[O-] (configuration not stated),i,i,i,i,i,i
Cc1cc(-c2cn3ccccc3n2)c(C)n1-c1ccccc1,i,i,34,i,i,i
CN1CCC(OC(=O)c2ccco2)CC1,i,i,i,i,i,i
O=c1oc(-c2ccccc2NS(=O)(=O)c2ccc(F)cc2)nc2ccccc12,i,i,i,i,i,i
CN(CCO)CCC(=O)NC1(C)CS(=O)(=O)CC1S(=O)(=O)O (configuration not stated),i,i,i,i,i,i
Fc1cccc(Cc2noc(CN3CCSCC3)n2)c1,i,i,i,i,i,i
CC(CN(C)C)CN1c2ccccc2CCc2ccccc21 (configuration not stated),i,i,98,i,i,i
O=C(COc1ccccc1)NC(=S)N1CCc2ccccc21,24,i,i,i,i,i
Cn1c(=O)c(C(=O)COc2ccc(C#N)cc2)c(N)n(Cc2ccccc2)c1=O,i,34,i,28,i,i
C=CC[C@@H](CC(=O)N[C@@H](CO)Cc1ccccc1)C(=O)NC[C@H](OC(=O)[C@@H](CC=C)Cc1ccc(F)cc1)c1ccccc1,i,i,i,i,i,i
CC(C)C(NC(=O)c1ccccc1NC(=O)C(C)(C)C)C(=O)N1CCOCC1 (configuration not stated),i,i,i,i,i,i
Oc1ccc2nnc3c(Br)cnn3c2c1,i,i,i,i,i,i
O=C(O)c1ccc(NC(=O)C2(c3ccccc3)CCCC2)cc1,i,i,i,i,i,i
O=C(Cc1cccc2ccccc12)N/N=C/c1ccncc1,i,26,i,i,i,i
CCN1/C(=C\c2ccc3cc(C)ccc3[n+]2CC)Sc2cc(C)c(C)cc21,34.8,18.2,52.4,i,i,i
CCCCC[C@H](O)/C=C/[C@H]1CCC(=O)[C@@H]1CCCCCCC(=O)N1CCCCC1CO (some centres not stated),53.5,15.8,i,i,i,i
COc1ccc(C(=O)C(CN2CCCC2)c2ccccc2)cc1 (configuration not stated),i,i,i,i,i,i
CCN(CC)CCNC(=O)c1ccc(NC(=O)c2ccc(Cl)c(S(=O)(=O)N3CCCCCC3)c2)cc1,i,i,100,i,i,i
COc1ccccc1CNC(=O)Nc1nc(C(N)Cc2ccc(Cl)cc2)cs1 (configuration not stated),i,i,i,i,i,i
O=C(OCCN1CCCCC1)c1cccc(Cl)c1,i,i,i,i,i,i
CCN(CC)CCC#CC1(O)c2ccccc2-c2ccccc21,i,i,99.4,i,i,i
CSc1ccc2c(c1)C(N1CCN(C)CC1)Cc1ccccc1S2 (configuration not stated),i,15!,79,i,i,i
CC(=O)c1ccccc1OCCCCN1CCCCC1,i,i,58.5,i,i,i
SMILES,CHO-K1 Ca antag,M1 ag parental,CHRM1 antagonist,M1 ag,M1 PAM parental,M1 PAM
C#CC[N+]1(CC#Cc2ccccc2)CCOCC1,i,i,i,i,i,i
COC(=O)c1ccccc1OCCN1CCCCCC1,i,i,i,i,i,i
CC(N)c1csc(Nc2nncc3ccccc23)n1 (configuration not stated),i,i,102,i,i,i
S=C(NCc1cccs1)Nc1cccc(Cl)c1,i,i,i,i,i,i
Cc1ccc(OCCn2c(=O)sc3ccccc32)cc1,i,i,i,i,i,i
COc1ccccc1-c1cc2c(c3c1ccn3C)C1CCC2C1 (configuration not stated),i,i,i,i,i,i
COCCCNc1nc(SCc2ccccc2)nc2sc3c(c12)CCC3,25,i,i,i,i,i
COc1ccc(CCNC(=O)c2ccc(CS(=O)(=O)c3ccc(Cl)cc3)o2)cc1OC,i,17,30,i,i,i
Cc1ccc(N(Cc2ccco2)C(=O)c2ccc(N3CCCCC3)c([N+](=O)[O-])c2)cc1,25,i,i,i,i,i
CC1CCN(C(=O)c2ncn3c2c(=O)[nH]c2cccnc23)CC1,i,i,i,i,i,i
CC(=O)Nc1ccc(NC(=O)C2CCCN2S(=O)(=O)c2cccc3nsnc23)cc1 (configuration not stated),i,18.8,i,i,i,i
O=C(CCN1C(=O)/C(=C/c2ccccc2)SC1=S)NCCCN1CCOCC1,i,i,i,i,i,i
CC(O)(C#CCN1CCCCC1)c1ccccc1 (configuration not stated),i,i,i,i,i,i
CCCCNC(=O)CNC(=S)N(Cc1ccccc1F)C1CCCCC1,i,i,i,i,i,i
CSCC[C@H](NC(=O)C1CCN(S(=O)(=O)c2ccccc2)CC1)C(=O)NC1CC1,i,i,i,i,i,i
Fc1ccc(-n2nnc(-c3cccnc3)n2)cc1,i,i,i,i,i,i
CC(=O)c1cccc(NS(C)(=O)=O)c1,i,i,i,i,i,i
CN1CCCC(CC2c3ccccc3Sc3ccccc32)C1 (configuration not stated),i,i,99,i,i,i
Cc1cc(NC(=O)CN2C(=O)NC3(CCC(C)CC3)C2=O)no1 (configuration not stated),i,i,i,i,i,i
Cc1noc(C)c1S(=O)(=O)Nc1ccc(C(=O)N2CCN(c3cccc(Cl)c3)CC2)cc1,i,17,i,i,i,i
Cn1ccnc1C1CCCCN1Cc1nc(-c2ccc3c(c2)OCO3)no1 (configuration not stated),i,i,59,i,i,i
Cc1c(Cc2ccc3c(c2)OCO3)sc(NC(=O)c2cccc3ccccc23)c1C(N)=O,i,i,101,i,i,i
CN(C)CCCN(C(=O)c1ccco1)c1nc2ccc(F)cc2s1,i,i,i,17.5,i,i
